Assay results from the OligoGym collection.
Note: reference of the scale not given here.

What follows are sequences tested against ZNF708 (assay: pooled miR-30 sensor sort-seq; sequence = guide strand). Settings: shRNA.
For TTTCTAGTAAGAATTATCTTAC, the sensor-assay potency score (higher = more potent) was -0.946. TTGAAAATACACTAAAAGCTTT gave a sensor-assay potency score (higher = more potent) of -0.61. With TTTCTTGTGATTAGTAAGGTTT the sensor-assay potency score (higher = more potent) was -0.453. Sequence TCTGATATCCACATTTTCCATA has a sensor-assay potency score (higher = more potent) of -1.12. TACTGTGATGTCTTCCAGCTTT gave a sensor-assay potency score (higher = more potent) of -0.106.

Each sequence was assayed against ZNF718 in the same assay as above. Settings: shRNA.
For TTTATCTACAGTGTGAATTTTC, the sensor-assay potency score (higher = more potent) was -0.972. TTAAATTCTCATGTCCACGTTT gave a sensor-assay potency score (higher = more potent) of -0.266. ATATCTTATCTTATCTTTGTTT showed a sensor-assay potency score (higher = more potent) of -0.436. TTATGTTTAGCAAAGTCTGAGG gave a sensor-assay potency score (higher = more potent) of -0.614. With TCTATTATAACCACCTTTCTGC the sensor-assay potency score (higher = more potent) was -0.0639. Sequence TTATGTGTCGTAAGAGTTGTGG has a sensor-assay potency score (higher = more potent) of 0.343. For TAATTCTATTATAACCACCTTT, the sensor-assay potency score (higher = more potent) was -0.203. Work on TATCTTATCTTATCTTTGTTTG yielded a sensor-assay potency score (higher = more potent) of -1.2. In the case of ATTTGTAGTATTTTTGTGCAGA, the sensor-assay potency score (higher = more potent) is reported as -0.171. Sequence TTTTGTGTTGAGTTAGGCGTGA has a sensor-assay potency score (higher = more potent) of 0.0879.
